In ChEMBL document CHEMBL3433997, “St. Jude Leishmania screening dataset” (2016) one finds inhibition data, which are given here for 16 compounds.

Molecules are shown by their SMILES. Several values for one entry are separate records, joined by “and”; a condition that tells them apart may be missing. Equal entries are not always repeated.

The experiment deals with Glucose transporter (Leishmania mexicana) (UniProt O61059). In words: ST_JUDE_LEISH: Cytotoxicity at 2uM final concentration against transgenic Leishmania Mexicana promastigotes LmGT2 that are glucose transport deficient and complemented with the L. Mexicana glucose transporter 2. Activity is measured by DNA content using SYBR green in vitro. Format: functional.
In general, inhibition refers to the drop in the measured response relative to a control, in per cent. Take `CC(C)(C)CNCC(C)(C)c1nc(-c2ccc(Cl)c(O)c2)c(-c2ccncc2)[nH]1`: the inhibition was -1.37%.

In the case of `COc1cccc(CCNCc2ccc(-c3cccc(CNC4CCCC4)c3)cc2)c1`, the inhibition stood at 3.02%. To `O=C(Nc1ccc([N+](=O)[O-])cc1Cl)c1cc2ccccc2cc1O` belongs 1.3%; to `N=C(N)c1ccc(NCc2cccc(C(=O)O)c2)cc1`, 3.66%. Under `CN(C)c1cc(C(=O)N[C@@H](Cc2ccccc2)[C@H](O)CNC2CCCCC2)cc2[nH]ccc12` stands 7.44%.

Take `FC(F)(F)c1ccc2c(NCCNc3ccnc4cc(C(F)(F)F)ccc34)ccnc2c1`: the inhibition was found to be 0.92%. To `Cc1cnc2cc3c(cc2c1N1CCN(C)CC1)NCC3` belongs -1.24%; to `O=C(Nc1cccc(CN2CCCN(Cc3ccc(O)cc3)CC2)c1)c1ccc2ccccc2n1`, -3.88%; to `Cc1cccc2nc(-c3cccc(-c4cccc(NC(=O)c5ccncc5)c4)c3)[nH]c12`, 4.27%. Under `O=S(=O)(NC1CCCCN(Cc2ccccc2O)C1)c1ccc(C(F)(F)F)cc1` (stereo unspecified) stands 0.86%; under `CCOC(=O)C1=C(C)NC2=C(C(=O)CC(C)(C)C2)C1c1ccc(Br)cc1` (stereo unspecified), 0.59%; under `O=C(Nc1ccc(Cn2ncc(N3CCCNCC3)c(Cl)c2=O)cc1)Nc1ccc(-c2ccccc2)cc1`, -4.66% and 1.38%.

As for `O=C(Nc1cccc(-c2cccc(-c3nc4cc(C(F)(F)F)ccc4[nH]3)c2)c1)c1cccnc1`, the inhibition was -1.51%. To `O=C(Nc1ccc(OC(F)(F)F)cc1)NC1CCN(c2ccnc3ccccc23)C1` (stereo unspecified) belongs 3.12%. To `CC(C)C(=O)NC(NC(=S)Nc1ccc(Br)cc1)C(Cl)(Cl)Cl` (stereo unspecified) belongs -0.89%. To `Cc1cc(N[C@@H](Cc2ccccc2)C(=O)NCc2cccc(F)c2)nc(NCc2ccccc2C)n1` belongs 3.17%.
